Assay outcomes from PubChem BioAssay.
Shown are actives, neighbours in structure and some others; about 3.2% of the full set was active somewhere.
Sm TGR inh = inhibitors of Schistosoma mansoni thioredoxin glutathione reductase | purified TGR, DTNB reduction, TNB absorbance 405 nm | Potency, µM (series often up to 114 µM), inactives show at the highest dose activity change, negative = inhibition, hits mostly inhibitors | 3% of 360,000 active | AID 485364; note: nearly all actives have a fitted effect of over 60% in size
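TGR 20 nM + NADPH 100 uM (dispensed conc.), cpd preinc 15 min RT; start with NADPH (500 uM addition) then DTNB (15 mM addition). Kinetic TNB absorbance, 405 nm filter. Four-parameter Hill fit across titration.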
TbPYK inhibitor = T. brucei pyruvate kinase inhibition | 0.12% of 410,000 active | Potency, µM (series often up to 76.8 µM), without a hit: at the highest dose activity, negative = inhibition, usual class: inhibitors | AID 624173 | Q57TT1 | TbPYK enzyme, Kinase-Glo Plus ATP luminescence, 45 min; note: nearly all actives have a fitted effect of over 50% in size
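Glycolytic pyruvate kinase of T. brucei was incubated with substrate, test compound and 130 uM ADP for 45 minutes at room temperature. Luminescent Kinase-Glo Plus signal was measured after 10 minutes.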
RE007 growth inh = less growth of the S. pombe RE007 Vpr strain | Potency, µM (top dose mostly 92.2 µM), for inactives: top-dose activity change, negative = less growth, usual class: inhibitors | S. pombe RE007 Vpr strain, BacTiter-Glo ATP luminescence, 24 h | 0.21% of 360,000 active | AID 651644; active = well fitted falling curve with a large enough effect; inconclusive = small, poorly fitted or top-dose-only effect; inactive = no such curve, though single readings can be large or run the other way; note: nearly all actives have a fitted effect of over 50% in size
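Fission yeast RE007 carrying one integrated HIV-1 vpr copy, seeded at OD 0.01 in PMG+AL medium with 23 nL pinned compound. Grown 24 h at 30 degrees; viability read by BacTiter-Glo luminescence after 5 min.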
LmPK inh = blocks Leishmania mexicana pyruvate kinase activity. Q27686. purified LmPK, Kinase-Glo ATP luminescence, 1 h. Potency, µM (doses to about 57.5 µM), without a hit: top-dose activity change, negative = inhibition, actives largely listed as inhibitors. 0.37% of 290,000 active. AID 1721
Target sequence (Q27686 whole entry, looked up): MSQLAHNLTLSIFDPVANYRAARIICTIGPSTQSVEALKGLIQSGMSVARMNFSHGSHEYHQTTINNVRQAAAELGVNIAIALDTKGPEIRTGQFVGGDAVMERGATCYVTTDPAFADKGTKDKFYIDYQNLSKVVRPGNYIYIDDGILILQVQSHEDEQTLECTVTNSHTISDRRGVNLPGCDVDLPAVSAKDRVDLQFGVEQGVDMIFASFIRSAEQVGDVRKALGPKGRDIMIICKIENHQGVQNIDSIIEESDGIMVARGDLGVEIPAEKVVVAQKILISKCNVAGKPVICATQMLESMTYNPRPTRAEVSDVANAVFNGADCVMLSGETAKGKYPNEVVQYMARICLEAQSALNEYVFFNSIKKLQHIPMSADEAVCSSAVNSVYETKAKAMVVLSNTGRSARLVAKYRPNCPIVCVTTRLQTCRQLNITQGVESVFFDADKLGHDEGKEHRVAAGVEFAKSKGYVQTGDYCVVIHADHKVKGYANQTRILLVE
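0.1 nM LmPK, 0.5 mM PEP, 0.1 mM ADP; 50 mM imidazole pH 7.2, 7 mM MgCl2, 50 mM KCl; 1 h RT. Kinase-Glo luminescence readout, normalized to no-enzyme (full inhibition) and uninhibited wells.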
AMA1-RON2 inh = inhibitors of Plasmodium falciparum AMA1-RON2 interaction. AlphaScreen AMA1-biotinylated RON2 peptide binding. Potency, µM (doses to about 58.2 µM), for the others: at the top dose activity change, negative = inhibition, usual class: inhibitors. 0.2% of 360,000 active. AID 720542;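 note: 0% = vehicle wells and -100% = peptide control; nearly all actives have a fitted effect of over 45% in size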
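AMA1 (3D7) with his tag at 25 nM final met compounds first, then biotinylated RON2 peptide at 25 nM; detection used donor plus acceptor beads, 10 µg/mL apiece, read by AlphaScreen after 30 min at room temperature.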
* marks the source's active call; other numbers are inactive results; ? = inconclusive; · = no result given; [ ] = dose if it differs, or a comment. Unless noted, calls come from the whole dose curve; as a rule, active = well fitted curve in the direction sought with a large enough effect; inconclusive = small, poorly fitted or top-dose-only effect, or another doubt; inactive = no such curve, though single readings can be large; an effect the other way counts as inactive or inconclusive. Unless noted, % is set by controls: 0 for no effect and ±100 for the full control effect; potency is the fitted concentration of half-maximal effect.

SMILES	Sm TGR inh	TbPYK inhibitor	RE007 growth inh	LmPK inh	AMA1-RON2 inh
C[CH2][Hg][S]c1ccccc1C(=O)O	·	11.2µM*	-21.0%	·	44.6%
O=C1NC(=O)N(c2ccccc2)C(=O)/C1=C\c1ccc2c3c(cccc13)CC2	25.1µM*	·	·	0.8%	·
Fc1ccccc1CNCCc1ccc2c(c1)OCO2	10µM*	9.5%	-3.5%	-4.8%	-26.8%
Cc1c(N2C(=O)/C(=C\C3CC=CCC3)SC2=S)c(=O)n(-c2ccccc2)n1C (stereo not drawn)	28.2µM*	-8.8%	47.4%	-0.5%	41.7%
CCN(CC)c1ccc(NC(=O)c2cnn(-c3ccccc3)c2-n2cccc2)c(C)c1	1.1%	-8.5%	·	·	·
CN(C)Cc1cc(C(C)(C)C)c(O)c(C(C)(C)C)c1	22.4µM*	-8.9%	-14.7%	8.2%	-5.7%
COc1ccc(C(CCN2CCCCC2)c2c(O)cc(OC)cc2OC)cc1 (stereo not drawn)	39.8µM*	-4.7%	-9.0%	4.0%	-8.6%
O=C(COC(=O)CNC(=O)c1ccccc1)NCCc1ccccc1	-3.4%	-2.1%	1.7%	0.3%	10.0%
Nc1c(C(=O)NCc2ccco2)c2nc3ccccc3nc2n1Cc1ccc(F)cc1	11.2µM*	-19.2%	29.6%	7.8%	42.8%
O=c1c2ccccc2nc2c3ccccc3c3nncn3n12	-2.5%	3.7%	22.0%	-6.5%	2.3%
COc1ccc(-c2cc3c(=O)n(CC(=O)Nc4cc(F)ccc4F)ccn3n2)cc1OC	-1.4%	1.7%	·	·	·
COc1ccc(C2C=C(c3ccc(Cl)c(Cl)c3)Nc3ncnn32)cc1 (stereo not drawn)	19.0%	3.5%	·	·	·
Oc1ccc(C2C=C(c3ccc(F)cc3)Nc3ncnn32)cc1 (stereo not drawn)	44.7µM*	-1.2%	-12.1%	1.8%	10.7%
COC(=O)CCCC1=CC2=C(c3ccccc3)C(=O)C(C)(OC(=O)C3CCCC3)C(=O)C2=CN1C1CCCCC1 (stereo not drawn)	20µM*	-2.5%	1.2%	-3.7%[11.5 µM]	-11.3%
COc1ccccc1N1C(=O)NC(=O)/C(=C/c2ccc3c4c(cccc24)CC3)C1=O	31.6µM*	?	-10.6%	1.0%	-19.9%
CN1CCN(Cc2c(O)ccc3cc(Br)ccc23)CC1	3.55µM*	-5.8%	?	1.0%	-2.6%
CC(=O)c1cc(-c2ccc(F)cc2)n(CCC(=O)NC2CCCCC2)c1C	0.0%	-3.4%[15.4 µM]	·	·	·
CSc1ccc(CCNC(=O)C(C)n2nc(C)c3sc4ccccc4c3c2=O)cc1 (stereo not drawn)	0.9%	-2.3%	·	·	·
CCn1c(-c2csc3ccccc23)n[nH]c1=S	-3.0%	?	7.8%	10µM*	42.4%
Cc1cccc(-n2ncc(C(=O)N3CCN(Cc4ccccc4)CC3)c2C2CCN(C(=O)OC(C)(C)C)CC2)c1	-2.8%	5.1%[15.4 µM]	·	·	·
O=CC1=C(N2CCOCC2)/C(=C\c2ccccc2)CC1	25.1µM*	-7.2%	?	1.2%	-16.9%
CCc1ccc(-n2nc(CO)c(C(=O)NCCOC)n2)cc1	4.4%	5.0%	·	·	·
CC(=O)NN1C(=O)c2ccccc2NC1c1ccc([N+](=O)[O-])o1 (stereo not drawn)	39.8µM*	3.0%	-4.1%	1.7%	16.3%
Cc1noc(C)c1C(=O)N1CCC2(CCCN(C(=O)Nc3ccccc3)C2)CC1	·	-1.8%	·	·	·
COC(=O)CCCC1=CC2=C(c3ccccc3)C(=O)C(C)(OC(=O)C3CCCC3)C(=O)C2=CN1CC1CC1 (stereo not drawn)	28.2µM*	-5.0%	0.4%	-8.2%[11.5 µM]	-2.3%
SMILES	Sm TGR inh	TbPYK inhibitor	RE007 growth inh	LmPK inh	AMA1-RON2 inh
O=C(NCc1ccco1)c1ccc(Cn2c(SCc3ccccc3F)nc3cccnc32)cc1	-19.6%	-12.8%	·	·	·
CSc1ccc(C2CC(=O)Oc3c2c(=O)n(C)c2ccccc32)cc1 (stereo not drawn)	5.1%	-2.6%	·	·	·
CC(C)(C)c1cc(CN2CCC(O)CC2)cc(C(C)(C)C)c1O	7.94µM*	7.4%	-2.5%	-4.0%	-6.1%
Cc1cccc(OCC(=O)N(Cc2cccc(Cl)c2)Cc2ccco2)c1C	-1.3%	3.6%	·	·	·
Cc1cc(C)cc(NC(=O)CSc2ccc(-c3ccccn3)nn2)c1	0.0%	-1.8%	0.1%	-0.5%	-1.5%
CCCOc1ccc(C(=O)Nc2ccc3oc(-c4ccc5ccccc5c4)nc3c2)cc1	2.0%	0.5%	·	·	·
CN1CCN(C(=O)C2=C[C@@H](c3ccccc3)C[C@@H](OCc3ccc(CO)cc3)O2)CC1	39.8µM*	-14.3%	6.9%	6.5%	-9.3%
CCc1cc(-c2n[nH]c(=S)n2-c2ccccc2C)cs1	-9.4%	?	5.1%	28.2µM*	33.3%
COc1ccc2c(c1)c1c(c(=O)n(Cc3ccccc3)c(=O)n1CC(=O)Nc1ccccc1OC)n2C	1.0%	-2.8%	·	·	·
Cc1ccc(C)c(N2CCN(CCCNC(=O)C3COc4ccccc4C3)CC2)c1 (stereo not drawn)	0.4%	0.5%	·	·	·
Cc1c(Cl)cccc1NC(=O)Cn1nnc(-c2nc(-c3ccccc3)no2)c1N	-0.8%	4.6%	·	·	·
CCOC(=O)C1CCCN(CC(=O)c2ccc(F)cc2)C1 (stereo not drawn)	17.8µM*	3.2%	-5.9%	0.4%	-20.4%
CP(=O)(Nc1ccc(Cl)cc1)c1nc2c(s1)CCCC2 (stereo not drawn)	22.4µM*	-3.8%	8.3%	0.2%	-4.2%
COc1ccc(-c2noc(CCC(=O)NCc3ccco3)n2)cc1	39.8µM*	-5.1%	5.8%	2.5%	-3.4%
Cc1sc2nc(CN3CCN(c4ccc(O)cc4)CC3)[nH]c(=O)c2c1C	?	-28.5%	14.1%	14.1µM*	18.6%
CC(=O)Nc1ccc(-n2c(CCC(=O)O)ccc2-c2ccc(C)cc2)cc1	14.1µM*	-7.6%	·	·	·
COc1ccc(C(=O)C(OC(=O)CNC(=O)c2ccco2)c2ccccc2)cc1 (stereo not drawn)	17.8µM*	1.2%	20.2%	5.0%	-3.0%
Fc1ccc(-n2nnc(-c3nccs3)n2)cc1	25.6%	-20.5%	?	14.1µM*	2.6%
O=C(N/N=C/C1=C(N2CCOCC2)C(=C\c2ccccc2)/CC1)Nc1ccccc1	-5.5%	9.3%	-10.5%	-2.5%	?
COC(=O)CCCC1=CC2=C(c3ccccc3)C(=O)C(C)(OC(=O)C3CCCC3)C(=O)C2=CN1C1CCCC1 (stereo not drawn)	?	1.8%	-15.8%	-3.7%[11.5 µM]	-17.1%
CCN(CC(=O)Nc1ccc(OC)cc1)C(=O)c1ccc2c(c1)NC(=O)C(C)S2 (stereo not drawn)	-0.7%	28.2µM*	27.0%	·	30.2%
COc1cccc(N2CC(C(=O)NNC(=O)c3ccc(Cl)cc3)CC2=O)c1 (stereo not drawn)	-22.6%	-13.2%	0.4%	5.0%	54.5%
O=C1/C(=C\c2ccc(O)cc2)SC(=S)N1Cc1ccccc1	-16.6%	-2.2%	?	-0.1%	-1.4%
NNC(=O)c1sc2nc(N3CCOCC3)c3c(c2c1N)CCCC3	3.7%	-4.0%	-11.1%	-2.3%	89.5%
CCOC(=O)C(=CNc1cc(Cl)c(-c2ccco2)c(Cl)c1)C(=O)OCC	-33.4%	2.4%	-10.6%	5.2%	-7.3%
